# ELG1 genotox: induces genotoxicity in HEK293T cells with luciferase-tagged ELG1. AID 504466. HEK293T ELG1-luciferase reporter, luminescence, 16 h. Potency, µM (titrated, usually from 46 µM), for the others: at the top dose activity change, positive = activation, usual class: activators. 330,000 compounds, 1.3% hits; note: % of control where 0% means no effect; nearly all actives have a fitted effect of over 60% in size
#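 HEK293T cells expressing luciferase-tagged ELG1 were exposed to compound or DMSO vehicle for 16 hr at 37 °C and 5% CO2. Luciferase activity was then measured with ONE-Glo after 30 min at room temperature.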
# ELG1 repair inh: blocks ELG1-dependent DNA repair in HEK293T cells | HEK293T ELG1-luciferase reporter, luminescence, 16 h; DNA damage induced by 5-fluorouridine | Potency, µM (highest dose often 46.1 µM), inactives show top-dose activity change, negative = inhibition, hits mostly inhibitors | 330,000 compounds, 2.3% hits; note: % is set by controls: 0 for no effect and ±100 for the full control effect; nearly all actives have a fitted effect of over 55% in size
#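 Cells (2,000 per well) received 5-fluorouridine plus test compound or DMSO and were incubated 16 hr at 37 °C, 5% CO2. Luciferase activity was read by luminescence 30 min after ONE-Glo addition; signal suppression marked inhibition of damage-induced ELG1 function.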
# NPC1 prom act: NPC1 promoter activation | Huh7 NPC1 promoter luciferase reporter, 24 h | AID 485313 | Potency, µM (doses to about 9.22 µM), for the others: top-dose activation, most hits filed as activators | 320,000 compounds, 2.4% hits; note: % of control where 0% means no effect; nearly all actives have a fitted effect of over 60% in size
#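 Huh7 cells stably carrying NPC1 promoter–luciferase, plated in Opti-MEM with 10% FBS for 2 h, were exposed to compound in DMSO for 24 h at 37 °C; luciferase reagent was added for 10 min and luminescence read.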
# FLuc modulator: inhibits or activates purified firefly luciferase, miR-21 counter-screen; 360,000 compounds, 6.9% hits; purified FLuc, Km substrates, luminescence inhibition; P08659; Potency, µM (top dose mostly 57.5 µM), for the others: at the top dose activity change, negative = inhibition, actives largely listed as inhibitors;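 note: plate controls were vehicle for no effect and reference inhibitor for full effect; nearly all actives have a fitted effect of over 55% in size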
# Target sequence (P08659 whole entry, looked up): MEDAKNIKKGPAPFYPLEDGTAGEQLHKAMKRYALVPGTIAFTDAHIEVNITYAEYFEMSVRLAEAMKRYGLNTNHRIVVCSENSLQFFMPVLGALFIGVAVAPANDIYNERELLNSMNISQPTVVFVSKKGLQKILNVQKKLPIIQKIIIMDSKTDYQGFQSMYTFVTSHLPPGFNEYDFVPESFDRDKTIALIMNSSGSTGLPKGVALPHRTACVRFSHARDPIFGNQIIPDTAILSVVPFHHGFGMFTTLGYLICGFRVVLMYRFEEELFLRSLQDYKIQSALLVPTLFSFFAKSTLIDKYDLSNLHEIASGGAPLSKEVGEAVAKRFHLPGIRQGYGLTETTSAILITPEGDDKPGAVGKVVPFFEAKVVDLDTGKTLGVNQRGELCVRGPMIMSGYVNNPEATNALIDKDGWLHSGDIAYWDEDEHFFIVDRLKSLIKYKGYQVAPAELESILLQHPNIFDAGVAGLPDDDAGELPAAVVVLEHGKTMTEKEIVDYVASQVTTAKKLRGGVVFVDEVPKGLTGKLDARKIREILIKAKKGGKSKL
#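 Biochemical qHTS of compounds, final roughly 60 µM downward over six points, against 10 nM purified firefly luciferase using Km concentrations of substrates (10 uM D-luciferin, 10 uM ATP) in Tris acetate pH 7.5 buffer; luminescence output.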
# Rab9 promoter act: activators of Rab9 promoter; Potency, µM (top dose mostly 9.22 µM), without a hit: top-dose activation, negative = inhibition, actives largely listed as activators; Huh7 Rab9 promoter-luciferase reporter, luminescence, 24 h; 320,000 compounds, 2.8% hits; note: % of control where 0% means no effect; nearly all actives have a fitted effect of over 60% in size
#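 Promoter activation is measured as luciferase luminescence in Huh7 cells stably transfected with a Rab9 promoter–luciferase construct, following 24 h compound exposure at 37 °C and 10 min reagent incubation at ambient temperature.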
# SMN2 splice enh: SMN2 splice variant enhancement; HEK293 SMN2-luciferase splicing reporter, luminescence, 30-36 h; Potency, µM (top dose mostly 46.1 µM), for the others: top-dose activity change, positive = activation, actives largely listed as activators; 210,000 compounds, 2.8% hits; note: % of control where 0% means no effect; nearly all actives have a fitted effect of over 55% in size
#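 HEK293 cells carry an SMN2 […]–luciferase reporter in which exon 7 inclusion puts luciferase in frame. Cells were plated 10-12 h before compound addition, then incubated 30-36 h at 37C. ONE-Glo luminescence was read; sodium butyrate at 4.5 mM final served as control.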
# Active calls of the source: *; ? = inconclusive; nt = no result shown; [ ] = remark or other dose. Most compounds without a hit are left out; they make up all but 9.4% or so of the library. Calls come from the whole dose curve; as a rule, active = well fitted curve in the direction sought with a large enough effect; inconclusive = small, poorly fitted or top-dose-only effect, or another doubt; inactive = no such curve, though single readings can be large; an effect the other way counts as inactive or inconclusive. Potency is the fitted concentration of half-maximal effect.
SMILES,ELG1 genotox,ELG1 repair inh,NPC1 prom act,FLuc modulator,Rab9 promoter act,SMN2 splice enh
O=C(/C=C/c1cccc(F)c1)N1CCc2ccccc21,1.84µM*,?,1.12µM*,0.849µM*,0.631µM*,2.51µM*
COc1ccc(-c2cccc(NS(=O)(=O)c3ccc(C)s3)c2)nn1,nt,nt,nt,-19.1%,nt,nt
COc1ccc(NC(=S)NC(=O)c2ccccc2Cl)cc1,-11.4%,?,26.9%,?,?,nt
COC(=O)c1ccc2nc(C)cc(Nc3cccc(Cl)c3C)c2c1,nt,nt,nt,-8.0%,nt,-0.3%
CCc1nnc2c3ccccc3nc(Nc3ccccc3OC)n12,nt,nt,nt,1.3%,nt,-6.0%
CCCc1cc(=O)n2[nH]c(-c3ccccc3)cc2n1,?,?,3.98µM*,16.9µM*,2.82µM*,11.2µM*
CCOc1ccc(N/C=C/C(=O)c2ccc3ccccc3c2)c([N+](=O)[O-])c1,15.9%,?,2µM*,0.849µM*,2µM*,2.51µM*
COc1ccccc1CO/N=C/NC(=O)c1c(OC)ccnc1Oc1ccc(F)cc1,-3.1%,?,1.6%,-1.9%,-0.2%,-37.8%
COC(=O)c1c(-c2ccc(Cl)cc2)noc1N1CCN(c2cccc(C)c2C)CC1,nt,nt,nt,7.0%,nt,nt
Cc1ccc(Cn2ccc(-c3cnc(-c4ccccc4)s3)n2)cc1,?,?,?,10.7µM*,?,-43.1%
CC(C)(C)c1ccc(C(=O)N2CCC(C(=O)NCC3CCCO3)CC2)cc1 (stereo not drawn),7.9%,?,28.1%,?,?,11.2µM*
O=C(N/N=C/c1cccnc1)c1cccs1,5.9%,?,3.2%,?,18.0%,nt
O=C(NCc1ccco1)c1sc2cc(F)ccc2c1Cl,11.5%,?,19.8%,15.1µM*,28.5%,12.6µM*
COc1ccc(OC)c(-c2nnc3n(Cc4ccc(C)cc4)c(=O)c4ccccc4n23)c1,nt,nt,nt,5.4%,nt,nt
CCN(CC)S(=O)(=O)c1ccc(NC(=O)NCc2noc3ccc(C)cc23)cc1,nt,nt,nt,-2.3%,nt,nt
O=C(N/N=C/c1ccc(Br)s1)c1ccco1,?,?,?,21.3µM*,?,nt
CCC(C)NC(=O)Cn1ccc2cc(S(=O)(=O)N3CCCCCC3)ccc21 (stereo not drawn),-1.4%,8.2%,-7.0%,5.6%,0.4%,nt
O=C(Nc1cccnc1)c1cc2cc(Br)ccc2o1,5.17µM*,?,2.51µM*,1.2µM*,?,nt
COc1ccc(-c2nc3c(Br)c(N)c(Br)cc3o2)cc1,2.9%,4.8%,3.16µM*,1.35µM*,?,-17.6%
COc1ccc(C(=O)NC(=S)Nc2ccccc2N2CCOCC2)cc1[N+](=O)[O-],-8.3%,18.4µM*,0.7%,2.0%,-2.7%,-19.8%
CCCCCCCCn1ccc(=N)cc1,-20.4%,0.731µM*,-35.6%,-0.4%,-42.3%,nt
C(=C\c1ccco1)/c1ccc2ccccc2n1,?,?,?,1.2µM*,3.98µM*,nt
COc1ccc(-c2nc3ccccc3s2)cc1NC(=O)c1cc(OC)c(OC)c(OC)c1,nt,nt,nt,?,nt,4.1%
CCCCCC(=O)c1c(C)[nH]c(C(=O)OCC)c1C,-0.3%,25.5%,5.5%,?,6.1%,-1.3%
Cc1cc(C)c2c(N)c(C(=O)c3ccc(Br)cc3)oc2n1,-3.5%,-2.0%,-1.1%,?,-0.2%,nt
SMILES,ELG1 genotox,ELG1 repair inh,NPC1 prom act,FLuc modulator,Rab9 promoter act,SMN2 splice enh
COc1ccc(N2CCN(CC(=O)c3ccccc3)CC2)cc1,1.1%,3.1%,0.0%,-2.6%,5.1%,nt
CCn1c(CCCc2nc3c([nH]2)c(=O)n(C)c(=O)n3C)nc2c1c(=O)n(C)c(=O)n2C,nt,nt,nt,nt,nt,-5.9%[9.22 µM]
COc1ccc(CCNC(=O)c2ccc(CNc3nc(=S)[nH]c4ccccc34)cc2)cc1OC,-17.0%,14.6µM*,-0.9%,-5.8%,0.8%,-24.1%
COc1ccc(-n2c(=O)[nH]c3cc(C(=O)NCCc4ccccc4)ccc3c2=O)cc1OC,-9.4%,20.6µM*,-6.8%,-2.1%,0.0%[1.84 µM],2.8%
O=C(O)COc1ccc2c(c1)CCCC2,-2.0%,15.8%,-0.3%,-24.6%,0.5%,-1.4%
Cc1cc(C)n(CCc2nc(-c3ccc(F)cc3)cs2)n1,-2.3%,?,-1.3%,-18.9%,5.8%,nt
CCOC(=O)c1ccc2c(c1)N(Cc1cccc([N+](=O)[O-])c1)C(=O)c1ccccc1S2,nt,nt,nt,4.4%,nt,nt
O=C(Nc1ccccc1)c1ccc2nc(-c3ccco3)c(-c3ccco3)nc2c1,-25.9%,9.2µM*,-0.9%,1.1%,-2.6%,7.6%
COc1cccc(C(=O)Nc2cccc(C(=O)N3CCOCC3)c2)c1,7.7%,13.0%,10.4%,-17.4%,-1.1%,5.9%
CCOC(=O)C1(Cc2cccc(OC)c2)CCCN(C(=O)CCc2cccnc2)C1 (stereo not drawn),?,?,16.5%,16.9µM*,?,nt
COCCNC(=O)CNC(=O)c1nn(-c2ccc(OC)c(Cl)c2)c(=O)c2ccccc12,-0.2%,-21.8%,-5.7%,-4.8%,-0.1%,7.8%
COc1ccc2c(c1)O[C@H](c1ccc3c(c1)OCO3)[C@@H](OC(=O)Nc1ccc(C)c(Br)c1)C2=O,nt,nt,nt,nt,nt,-2.7%
CCC(=O)Nc1nc(C)c(-c2csc(Nc3cccc(C(=O)O)c3)n2)s1,-4.6%,22.1%,-1.0%,10.7µM*,-2.6%,26.5%
CCOC(=O)c1c(NC(=O)c2cccc(N3C(=O)CCC3=O)c2)sc(C)c1C,-3.6%,?,-3.2%,-5.9%,10.5%,-3.2%
O=C(NNC1=Nc2ccccc2SC1)c1ccc(Cl)cc1,2.3%,6.51µM*,1.0%,-0.5%,-4.8%,nt
